Experimental data from the supplement of paper PMC10498489.
Out of some 2,300 compounds screened, about 330 (14%) showed activity.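 How the source made its calls: active = median modified Z-score above 1.96; inactive = 1.96 or below.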 These entries were drawn from the full list.

tested on: HepG2 Srxn1-GFP reporter cells (+30 nM CDDO-Me); assay: Srxn1-GFP intensity median modified Z-score relative to plate median; higher = stronger NRF2 / oxidative stress reporter activation, active = hit call of the paper; settings: 10 µM; exposure time: 24h
Outline: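 In 96-well plates holding 20,000 HepG2 Srxn1-GFP BAC reporter cells per well, compound at 10 μM and an NRF2 activator at 30 nM were added together for 24 h, with DMSO at ≤0.1%, across three replicate plates. After fixation in formaldehyde and Hoechst staining, confocal images were analysed cell by cell for cytoplasmic GFP, and images containing under 100 cells were excluded. Values are replicate medians of the per-plate modified Z-score of GFP intensity, scaled by 1.4826 × median absolute deviation.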

Row | SMILES | Srxn1-GFP intensity median modified Z-score
1 | COc1cc2[nH]c(N(C)CCCNC(=O)C3CCCO3)nc(=N)c2cc1OC (stereo not drawn) [euspeclibcmpd2275] | -0.081 (inactive)
2 | C[N+]1(C)C2CC[C@H]1C[C@@H](OC(=O)C(O)c1ccccc1)C2 (stereo partly drawn) [euspeclibcmpd149] | 0.332 (inactive)
3 | N=c1[nH]c(=O)c2nc(CNc3ccc(C(=O)NC(CCC(=O)O)C(=O)O)cc3)cnc2[nH]1 (stereo not drawn) [euspeclibcmpd579] | 0.101 (inactive)
4 | CC(=O)N1CCc2cc(C(=O)C(C)Sc3nnc4c(Cl)cc(Cl)cn34)ccc21 (stereo not drawn) | 1.9 (inactive)
5 | CC(=O)O[C@H]1C[C@@H](OC(C)=O)C(C)(C)C2C[C@@H](O)[C@]3(C)C(CC[C@@]4(C)[C@H](c5ccoc5)OC(=O)C5O[C@]543)[C@]21C (stereo partly drawn) [euspeclibcmpd1544] | 0.39 (inactive)
6 | CC(C)CCCC(C)C1CCC2C3CC[C@H]4CCCC[C@]4(C)C3CC[C@]12C (stereo partly drawn) [euspeclibcmpd1324] | 1.13 (inactive)
7 | C#C[C@]1(OC(C)=O)CCC2C3CCC4=CC(=NO)CCC4C3CC[C@@]21CC (stereo partly drawn) [euspeclibcmpd54] | -0.443 (inactive)
8 | CS(=O)(=O)c1ccc(-c2coc(O)c2-c2ccccc2)cc1 [euspeclibcmpd2038] | -0.358 (inactive)
9 | Cc1cccc(Nc2ccccc2C(=O)O)c1C [euspeclibcmpd373] | 2.69 (active)
10 | CCC(CCC(C)[C@H]1CCC2C3CC=C4C[C@@H](O)CC[C@]4(C)C3CC[C@@]21C)C(C)C (stereo partly drawn) [euspeclibcmpd1675] | -0.236 (inactive)
11 | CC1(C)C2CC[C@]3(C)C(C(=O)C=C4C5C[C@@](C)(C(=O)O)CC[C@]5(C)CC[C@]43C)[C@@]2(C)CC[C@@H]1OC(=O)CCC(=O)O (stereo partly drawn) [euspeclibcmpd2080] | -0.0685 (inactive)
12 | Cc1cc(O)c(C=O)c2c1C(=O)Oc1c(C)c(O)c3c(O)oc(O)c3c1O2 [euspeclibcmpd2409] | 0.591 (inactive)
13 | CC(OC(=O)c1cc(Cl)ccc1O)C(=O)Nc1ccc([N+](=O)[O-])cc1Cl (stereo not drawn) | 1.24 (inactive)
14 | O=[N+]([O-])c1ccc(O)c2ncccc12 [euspeclibcmpd1218] | -0.363 (inactive)
15 | Oc1oc(O)c2c1C1CCC2O1 [euspeclibcmpd1748] | 3 (active)
16 | COc1ccc(C)cc1CN1CCN(C(c2ccc(F)cc2)c2ccc(F)cc2)CC1 | 1.38 (inactive)
17 | CO[C@H]1C[C@H](O[C@@H]2C(C)C(=O)O[C@H](C)[C@H](C)[C@H](OC(C)=O)C(C)C(=O)[C@@]3(CO3)C[C@H](C)[C@H](OC3O[C@H](C)C[C@H](N(C)C)[C@H]3OC(C)=O)[C@H]2C)O[C@@H](C)[C@@H]1OC(C)=O (stereo partly drawn) [euspeclibcmpd623] | -0.159 (inactive)
18 | CN1CCN(CC/C=C2\c3ccccc3Sc3ccc(S(=O)(=O)N(C)C)cc32)CC1 [euspeclibcmpd294] | 4.72 (active)
19 | Cc1ccc2[nH]c3c(c2c1)CC(Nc1ccc(CCC(=O)N2CCCC2)cc1)CC3 (stereo not drawn) | 4.66 (active)
20 | c1ccc(C2CN3CCSC3=N2)cc1 (stereo not drawn) [euspeclibcmpd2122] | 1.03 (inactive)
21 | CC(=O)C(N)C(O)O (stereo not drawn) [euspeclibcmpd2348] | -0.525 (inactive)
22 | O=C(O)CCCCC(=O)O [euspeclibcmpd2456] | 0.307 (inactive)
23 | C=CCn1c(C(C)Oc2ccc(OCC)cc2)nnc1N1CCC(C(=O)OC)CC1 (stereo not drawn) | 1.58 (inactive)
24 | CC(C)(C)NCC(O)COc1cccc2c1CCCC2=O (stereo not drawn) [euspeclibcmpd764] | -0.976 (inactive)
25 | CCC(N)C12CC3CC(CC(C3)C1)C2 (stereo not drawn) | 0.333 (inactive)

Row | SMILES | Srxn1-GFP intensity median modified Z-score
26 | COc1ccccc1N1CCN(CCCNc2cc(=O)n(C)c(=O)n2C)CC1 [euspeclibcmpd1121] | -0.334 (inactive)
27 | O=C(Nc1cccc(Oc2cnccn2)c1)c1cc2cc(F)ccc2[nH]1 | 1.62 (inactive)
28 | COc1ccc(C(=O)CC(=O)O)c2c1C=CC(C)(C)O2 [euspeclibcmpd1976] | -0.441 (inactive)
29 | O=C(NCCC(=O)N1CCN(Cc2ccc3c(c2)OCO3)CC1)c1ccc(Cl)cc1 | 1.31 (inactive)
30 | C[C@]12CCC3c4ccc(O)cc4CCC3C1CC[C@@H]2OC(=O)CCC1CCCC1 (stereo partly drawn) [euspeclibcmpd116] | -0.256 (inactive)
31 | CCCC[C@@H](CC)COC(=O)c1ccccc1O [euspeclibcmpd865] | -0.26 (inactive)
32 | CC(=O)O[C@H]1C[C@@H](OC(C)=O)C(C)(C)C2C[C@@H](OC(C)=O)[C@@]3(C)C4=CC(=O)O[C@@H](c5ccoc5)[C@]4(C)CCC3[C@]21C (stereo partly drawn) [euspeclibcmpd1532] | 0.0053 (inactive)
33 | O=C(O)c1cc(N=Nc2ccc(S(=O)(=O)N=c3cccc[nH]3)cc2)ccc1O [euspeclibcmpd280] | -0.614 (inactive)
34 | Oc1ccc(OCc2ccccc2)cc1 [euspeclibcmpd515] | 1.16 (inactive)
35 | COc1ccc2c(c1OC)OC[C@@H](c1ccc(OC)c(OC)c1OC)C2 [euspeclibcmpd1365] | 0.0257 (inactive)
36 | NCc1ccccc1CC(=O)NC1C(=O)N2C(C(=O)O)=C(CSc3nnnn3CC(=O)O)CSC12 (stereo not drawn) [euspeclibcmpd506] | -0.382 (inactive)
37 | CC(=O)NC(CS)C(=O)O (stereo not drawn) [euspeclibcmpd14] | -0.532 (inactive)
38 | CCCCNc1ccc(C(=O)OCCOCCOCCOCCOCCOCCOCCOCCOCCOC)cc1 [euspeclibcmpd1214] | 5.26 (active)
39 | Oc1cccc2cc3cccc(O)c3c(O)c12 [euspeclibcmpd25] | -0.419 (inactive)
40 | O=C(O)c1ccc[nH]c1=Nc1cccc(C(F)(F)F)c1 [euspeclibcmpd1074] | -0.299 (inactive)
41 | CC(=O)O/C1=C2\C(C)[C@@H](OC(=O)C(O)[C@@H](NC(=O)c3ccccc3)c3ccccc3)C[C@@](O)([C@@H](OC(=O)c3ccccc3)C3[C@](C)(C1=O)[C@@H](O)C[C@H]1OC[C@@]31OC(C)=O)C2(C)C (stereo partly drawn) [euspeclibcmpd631] | 0.274 (inactive)
42 | NCCC(=O)C(O)N[C@@H]1C[C@H](N)[C@@H](O[C@H]2O[C@H](CN)[C@@H](O)[C@H](O)[C@H]2O)[C@H](O)[C@H]1O[C@H]1O[C@H](CO)[C@@H](O)[C@H](N)C1O (stereo partly drawn) [euspeclibcmpd967] | -0.34 (inactive)
43 | CC1C2C(CC3C4CC[C@H]5C[C@@H](O)CC[C@]5(C)C4CC(=O)[C@@]32C)O[C@]12CC[C@@H](C)CO2 (stereo partly drawn) [euspeclibcmpd1427] | -0.425 (inactive)
44 | CC=C(C(=CC)c1ccc(O)cc1)c1ccc(O)cc1 [euspeclibcmpd91] | 13.6 (active)
45 | CC12CCC3c4ccc(O)cc4CC(CCCCCCCCC[S+]([O-])CCCC(F)(F)C(F)(F)F)C3C1CCC2O (stereo not drawn) [euspeclibcmpd1981] | -0.582 (inactive)
46 | CN(C)c1ccc2nc3ccc(N(C)C)cc3[s+]c2c1 [euspeclibcmpd789] | 9.06 (active)
47 | CC(C)(O)c1ccccc1CC[C@@H](SCC1(CC(=O)O)CC1)c1cccc(/C=C/c2ccc3ccc(Cl)cc3n2)c1 [euspeclibcmpd2362] | 8.32 (active)
48 | C[C@]12CCC(=O)CC1=C1C[C@@H]1C1C2CC[C@@]2(C)C1[C@@H]1C[C@@H]1[C@@]21CCC(=O)O1 (stereo partly drawn) [euspeclibcmpd608] | -0.491 (inactive)
49 | O=C(O)c1ccc2c(c1)OCO2 [euspeclibcmpd1566] | -0.239 (inactive)
50 | CN1C(C(=O)N=c2cccc[nH]2)C(=O)c2ccccc2S1(=O)=O (stereo not drawn) [euspeclibcmpd238] | -0.406 (inactive)

Row | SMILES | Srxn1-GFP intensity median modified Z-score
51 | O=c1c(-c2ccc(O)cc2)coc2c(C3O[C@H](CO)[C@@H](O)[C@H](O)[C@H]3O)c(O)ccc12 (stereo partly drawn) [euspeclibcmpd1715] | -0.564 (inactive)
52 | Cc1[nH]oc(=NS(=O)(=O)c2ccc(N)cc2)c1C [euspeclibcmpd283] | -0.063 (inactive)
53 | O=S(=O)(c1ccc(Cl)nc1)N(CC1CCCO1)C1CCSC1 (stereo not drawn) | 1.21 (inactive)
54 | COc1ccc(CC(N)C(=O)N[C@@H]2[C@@H](CO)OC(n3cnc4c(N(C)C)ncnc43)[C@@H]2O)cc1 (stereo partly drawn) [euspeclibcmpd2118] | 2.51 (active)
55 | Cc1cccc(Nc2ccccc2C(=O)O)c1C | 0.337 (inactive)
56 | Nc1ccc(S(=O)(=O)N=c2[nH]ccs2)cc1 [euspeclibcmpd281] | -0.259 (inactive)
57 | COC(=O)C1OC(=O)C2OC23C1(C)CCC1C2(C)CCC(=O)C(C)(C)C2CC(OC(C)=O)C13C (stereo not drawn) [euspeclibcmpd1948] | -0.0565 (inactive)
58 | COc1cc(=NS(=O)(=O)c2ccc(N)cc2)[nH]cn1 [euspeclibcmpd400] | -0.55 (inactive)
59 | CCC(=O)c1ccc(O)cc1 [euspeclibcmpd1262] | 0.156 (inactive)
60 | Cc1cccc(Nc2ccccc2C(=O)OCC#N)c1C | 0.491 (inactive)
61 | C=C1CCC(c2cc(O)oc2O)C(=O)CCC2C1CC2(C)C (stereo not drawn) [euspeclibcmpd1822] | -0.357 (inactive)
62 | CCCOc1ccc(C(=O)OCCN(CC)CC)cc1N [euspeclibcmpd842] | -0.601 (inactive)
63 | CS(=O)(=O)c1ccc(N)cc1 | 0.342 (inactive)
64 | O=C(Oc1cc(O)cc2c1CC(OC(=O)c1cc(O)c(O)c(O)c1)C(c1cc(O)c(O)c(O)c1)O2)c1cc(O)c(O)c(O)c1 (stereo not drawn) [euspeclibcmpd1839] | -0.336 (inactive)
65 | C[C@H](Cn1cnc2c(=N)nc[nH]c21)OCP(=O)(O)O [euspeclibcmpd1075] | -0.0246 (inactive)
66 | CCCN(Cc1nnc(-c2cccs2)o1)C(=O)CSc1nnc(-c2cccs2)n1C1CC1 | 0.54 (inactive)
67 | CC1C(=O)CCC2[C@]3(C)CC[C@@]4(C)C5CC(C)(C)CC[C@]5(C)CC[C@]4(C)C3CC[C@]12C (stereo partly drawn) [euspeclibcmpd1606] | -0.261 (inactive)
68 | Cc1ccc(-c2nc(CSc3nc(C)c(C)n3CC3CCCO3)co2)c(C)c1 (stereo not drawn) | 1.14 (inactive)
69 | COc1ccc(C(=O)/C=C/c2ccccc2)cc1 [euspeclibcmpd1565] | 26.7 (active)
70 | COc1ccc2c(c1)OCc1c-2oc2cc(OC)ccc12 [euspeclibcmpd1708] | 13.6 (active)
71 | Cc1ccc(Cl)c2cccnc12 | 1.45 (inactive)
72 | CSc1ccc2c(c1)C(N1CCN(C)CC1)Cc1ccccc1S2 (stereo not drawn) [euspeclibcmpd1144] | 28.4 (active)
73 | CC(=O)C(N)C(O)O (stereo not drawn) [euspeclibcmpd1109] | -0.112 (inactive)
